{"source": "the supplement of paper PMC10037445", "key": {"RAW-Dual [1]": {"tested_on": "RAW-Dual", "assay": "NF-kB SEAP reporter activity, fold change vs agonist alone; higher = enhanced NF-kB activity", "how_it_was_run": "(§1)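 RAW-Dual macrophages (50,000 cells/well in DMEM, 384-well plates) received 50 nL of library stock by pin tool, then a PRR agonist 1 h later, and were kept at 37 °C, 5% CO2. After 20 hours, supernatant was read for IRF by QuantiLuc luminescence and for NF-κB by QuantiBlue absorbance at 620 nm. Reporter activity is fold change over agonist-alone wells. Cytotoxic wells had IncuCyte confluency below 70% of agonist controls in both mask sets.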"}, "RAW-Dual [2]": {"tested_on": "RAW-Dual", "assay": "NF-kB SEAP reporter activity, fold change vs agonist alone; cytotoxicity flag (confluency mask): cytotoxic (confluency <70% of control); higher = enhanced NF-kB activity", "how_it_was_run": "as §1"}, "RAW-Dual [3]": {"tested_on": "RAW-Dual", "assay": "NF-kB SEAP reporter activity, fold change vs agonist alone; cytotoxicity flag (confluency mask): not cytotoxic; higher = enhanced NF-kB activity", "how_it_was_run": "as §1"}, "[4]": {"settings": "agonist: ODN 1826 (TLR9) 0.5 ug/mL"}, "[5]": {"settings": "agonist: Pam2CSK4 (TLR2/6) 0.1 ug/mL"}, "[6]": {"settings": "agonist: Pam3CSK4 (TLR2/1) 0.1 ug/mL"}, "[7]": {"settings": "library stock concentration (final ~1000-fold dilution): 10 mM, cytotoxicity flag (confluency mask): not cytotoxic, agonist: Imiquimod (TLR7) […]"}, "[8]": {"settings": "library stock concentration (final ~1000-fold dilution): 10 mM, cytotoxicity flag (confluency mask): not cytotoxic, agonist: MPLA (TLR4) […]"}, "[9]": {"settings": "library stock concentration (final ~1000-fold dilution): 10 mM water, cytotoxicity flag (confluency mask): not cytotoxic, agonist: Imiquimod (TLR7) […]"}, "[10]": {"settings": "library stock concentration (final ~1000-fold dilution): 10 mM water, cytotoxicity flag (confluency mask): not cytotoxic, agonist: MPLA (TLR4) […]"}}, "note": "Over roughly 2,900 compounds, “NF-kB SEAP reporter activity, fold change vs agonist alone” has its median near 0.99; the highest 2% begin near 2.6. The entries come from a sample that favours the highest values as a whole."}
{"smiles": "Cl.NCCOCCOCCNC(=O)Cc1ccc(Nc2nc(NCc3ccc(F)cc3)nc(NCC3CCCCC3)n2)cc1", "values": [{"measurement": "NF-kB SEAP reporter activity", "setting": "RAW-Dual [1]; library stock concentration (final ~1000-fold dilution): 10 mM, cytotoxicity flag (confluency mask): cytotoxic (confluency <70% of control), agonist: Imiquimod (TLR7) […]", "result": 1.05}, {"measurement": "NF-kB SEAP reporter activity", "setting": "RAW-Dual [1]; library stock concentration (final ~1000-fold dilution): 10 mM, cytotoxicity flag (confluency mask): cytotoxic (confluency <70% of control), agonist: MPLA (TLR4) […]", "result": 1.59}]}
{"smiles": "Cl.NCCOCCOCCNC(=O)Cc1ccc(Nc2nc(NCc3ccc(F)cc3)nc(NCC3CCCCC3)n2)cc1", "note": "(library stock concentration (final ~1000-fold dilution): 10 mM)", "values": [{"measurement": "NF-kB SEAP reporter activity", "setting": "RAW-Dual [2]; agonist: LPS (TLR4) 0.1 ug/mL", "result": 0.643}, {"measurement": "NF-kB SEAP reporter activity", "setting": "RAW-Dual [2]; [4]", "result": 0.852}, {"measurement": "NF-kB SEAP reporter activity", "setting": "RAW-Dual [2]; [5]", "result": 0.738}, {"measurement": "NF-kB SEAP reporter activity", "setting": "RAW-Dual [2]; [6]", "result": 0.911}]}
{"smiles": "O=C(Nc1nccs1)C(c1cc(F)ccc1O)N1Cc2ccccc2C1=O", "note": "(configuration not stated) (library stock concentration (final ~1000-fold dilution): 10 mM)", "values": [{"measurement": "NF-kB SEAP reporter activity", "setting": "RAW-Dual [3]; agonist: LPS (TLR4) 0.1 ug/mL", "result": 0.902}, {"measurement": "NF-kB SEAP reporter activity", "setting": "RAW-Dual [3]; [4]", "result": 0.989}, {"measurement": "NF-kB SEAP reporter activity", "setting": "RAW-Dual [3]; [5]", "result": 0.865}, {"measurement": "NF-kB SEAP reporter activity", "setting": "RAW-Dual [3]; [6]", "result": 1.02}]}
{"smiles": "O=C(Nc1nccs1)C(c1cc(F)ccc1O)N1Cc2ccccc2C1=O", "note": "(configuration not stated)", "values": [{"measurement": "NF-kB SEAP reporter activity", "setting": "RAW-Dual [1]; [7]", "result": 0.944}, {"measurement": "NF-kB SEAP reporter activity", "setting": "RAW-Dual [1]; [8]", "result": 0.982}]}
{"smiles": "CCOC(=O)CC(=O)O", "values": [{"measurement": "NF-kB SEAP reporter activity", "setting": "RAW-Dual [1]; [9]", "result": 0.955}, {"measurement": "NF-kB SEAP reporter activity", "setting": "RAW-Dual [1]; [10]", "result": 1}]}
{"smiles": "CCOC(=O)CC(=O)O", "note": "(library stock concentration (final ~1000-fold dilution): 10 mM water)", "values": [{"measurement": "NF-kB SEAP reporter activity", "setting": "RAW-Dual [3]; agonist: LPS (TLR4) 0.1 ug/mL", "result": 1.31}, {"measurement": "NF-kB SEAP reporter activity", "setting": "RAW-Dual [3]; [4]", "result": 1.09}, {"measurement": "NF-kB SEAP reporter activity", "setting": "RAW-Dual [3]; [5]", "result": 1.18}, {"measurement": "NF-kB SEAP reporter activity", "setting": "RAW-Dual [3]; [6]", "result": 1.03}]}
{"smiles": "CCCCOc1cc(C(=O)NCCN(CC)CC)c2ccccc2n1.Cl", "note": "(library stock concentration (final ~1000-fold dilution): 10 mM)", "values": [{"measurement": "NF-kB SEAP reporter activity", "setting": "RAW-Dual [3]; agonist: LPS (TLR4) 0.1 ug/mL", "result": 0.994}, {"measurement": "NF-kB SEAP reporter activity", "setting": "RAW-Dual [3]; [4]", "result": 0.959}, {"measurement": "NF-kB SEAP reporter activity", "setting": "RAW-Dual [3]; [5]", "result": 0.866}, {"measurement": "NF-kB SEAP reporter activity", "setting": "RAW-Dual [3]; [6]", "result": 1.09}]}
{"smiles": "CCCCOc1cc(C(=O)NCCN(CC)CC)c2ccccc2n1.Cl", "values": [{"measurement": "NF-kB SEAP reporter activity", "setting": "RAW-Dual [1]; [7]", "result": 1.57}, {"measurement": "NF-kB SEAP reporter activity", "setting": "RAW-Dual [1]; [8]", "result": 1.01}]}
{"smiles": "CN1CCOC(c2ccccc2)c2ccccc2C1.Cl", "note": "(configuration not stated)", "values": [{"measurement": "NF-kB SEAP reporter activity", "setting": "RAW-Dual [1]; [9]", "result": 1.12}, {"measurement": "NF-kB SEAP reporter activity", "setting": "RAW-Dual [1]; [10]", "result": 1.03}]}
{"smiles": "CN1CCOC(c2ccccc2)c2ccccc2C1.Cl", "note": "(configuration not stated) (library stock concentration (final ~1000-fold dilution): 10 mM water)", "values": [{"measurement": "NF-kB SEAP reporter activity", "setting": "RAW-Dual [3]; agonist: LPS (TLR4) 0.1 ug/mL", "result": 1.36}, {"measurement": "NF-kB SEAP reporter activity", "setting": "RAW-Dual [3]; [4]", "result": 0.943}, {"measurement": "NF-kB SEAP reporter activity", "setting": "RAW-Dual [3]; [5]", "result": 1.05}, {"measurement": "NF-kB SEAP reporter activity", "setting": "RAW-Dual [3]; [6]", "result": 0.969}]}
{"smiles": "COc1ccc(S(=O)(=O)N(C(C)=O)c2ccccc2/C=C/c2cc[n+]([O-])cc2)cc1", "note": "(library stock concentration (final ~1000-fold dilution): 10 mM)", "values": [{"measurement": "NF-kB SEAP reporter activity", "setting": "RAW-Dual [3]; agonist: LPS (TLR4) 0.1 ug/mL", "result": 1.85}, {"measurement": "NF-kB SEAP reporter activity", "setting": "RAW-Dual [3]; [4]", "result": 2.59}, {"measurement": "NF-kB SEAP reporter activity", "setting": "RAW-Dual [3]; [5]", "result": 1.94}, {"measurement": "NF-kB SEAP reporter activity", "setting": "RAW-Dual [3]; [6]", "result": 1.43}]}
{"smiles": "COc1ccc(S(=O)(=O)N(C(C)=O)c2ccccc2/C=C/c2cc[n+]([O-])cc2)cc1", "values": [{"measurement": "NF-kB SEAP reporter activity", "setting": "RAW-Dual [1]; [7]", "result": 2.17}, {"measurement": "NF-kB SEAP reporter activity", "setting": "RAW-Dual [1]; [8]", "result": 1.61}]}
{"smiles": "COc1ccc(S(=O)(=O)N(CCO)c2ccccc2CN(C)CC=Cc2ccc(Cl)cc2)cc1", "values": [{"measurement": "NF-kB SEAP reporter activity", "setting": "RAW-Dual [1]; [7]", "result": 0.802}, {"measurement": "NF-kB SEAP reporter activity", "setting": "RAW-Dual [1]; [8]", "result": 1.07}]}
{"smiles": "COc1ccc(S(=O)(=O)N(CCO)c2ccccc2CN(C)CC=Cc2ccc(Cl)cc2)cc1", "note": "(library stock concentration (final ~1000-fold dilution): 10 mM)", "values": [{"measurement": "NF-kB SEAP reporter activity", "setting": "RAW-Dual [3]; agonist: LPS (TLR4) 0.1 ug/mL", "result": 0.958}, {"measurement": "NF-kB SEAP reporter activity", "setting": "RAW-Dual [3]; [4]", "result": 0.257}, {"measurement": "NF-kB SEAP reporter activity", "setting": "RAW-Dual [3]; [5]", "result": 0.537}, {"measurement": "NF-kB SEAP reporter activity", "setting": "RAW-Dual [3]; [6]", "result": 0.372}]}
{"smiles": "C=C1C(CO)C(O)CC1n1cnc2c(=O)nc(N)[nH]c21", "note": "(configuration not stated)", "values": [{"measurement": "NF-kB SEAP reporter activity", "setting": "RAW-Dual [1]; [8]", "result": 1.07}]}
{"smiles": "C=C1C(CO)C(O)CC1n1cnc2c(=O)nc(N)[nH]c21", "note": "(configuration not stated) (library stock concentration (final ~1000-fold dilution): 10 mM)", "values": [{"measurement": "NF-kB SEAP reporter activity", "setting": "RAW-Dual [3]; agonist: LPS (TLR4) 0.1 ug/mL", "result": 1.32}, {"measurement": "NF-kB SEAP reporter activity", "setting": "RAW-Dual [3]; [4]", "result": 0.996}, {"measurement": "NF-kB SEAP reporter activity", "setting": "RAW-Dual [3]; [5]", "result": 1.37}, {"measurement": "NF-kB SEAP reporter activity", "setting": "RAW-Dual [3]; [6]", "result": 0.846}]}
